Data published in PubChem BioAssay AID1159580 (chemical genetic matrix, 2015).
Out of some 5,500 compounds screened, about 2,000 (36%) were called active. Not shown: some 18% with an inconclusive outcome. Cut-off read from the data, not from the text of the source: active = normalized growth mostly below about 0.91 (no sharp cut-off); inconclusive = no clear call, values can overlap the other calls; inactive = mostly above about 0.92. This is one part of the list.

Assay: chemical genetic growth profiling, strain panel (AID 1159580);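 note: tested at 20 µM; growth read once vehicle control cultures reached saturation at 30 °C; 1 = growth at the plate median or of vehicle wells; lower values mean less growth of the strain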
Conditions: growth OD

Measured: normalized growth

C[C@]12C=CC(=O)C=C1CCC1C3C[C@@H](O)[C@](O)(C(=O)CO)[C@@]3(C)C[C@H](O)[C@@]12F (some centres undefined)
inactive: S. cerevisiae deletion strains, locus YJR066W, strain TOR1, active compounds read low 0.952 | S. cerevisiae deletion strains, locus YJR075W, strain HOC1, active compounds read low 1.01 | S. cerevisiae deletion strains, locus YKL009W, strain mrt4, active compounds read low 0.983 | S. cerevisiae deletion strains, locus YKL068W, active compounds read low 0.992 | S. cerevisiae deletion strains, locus YKL085W, strain MDH1 (second series), active compounds read low 0.983 | S. cerevisiae deletion strains, locus YKL085W, strain MDH1, active compounds read low 0.983 | S. cerevisiae deletion strains, locus YKL160W, strain elf1, active compounds read low 0.957 | S. cerevisiae deletion strains, locus YKL190W, strain CNB1, active compounds read low 1 | S. cerevisiae deletion strains, locus YKR001C, strain vps1, active compounds read low 0.944 | S. cerevisiae deletion strains, locus YKR026C, strain gcn3, active compounds read low 0.985 | S. cerevisiae deletion strains, locus YKR091W, strain srl3, active compounds read low 0.985 | S. cerevisiae deletion strains, locus YLL001W, strain dnm1, active compounds read low 1.01 | S. cerevisiae deletion strains, locus YLL026W, active compounds read low 0.964 | S. cerevisiae deletion strains, locus YLL041C, strain sdh2, active compounds read low 0.985 | S. cerevisiae deletion strains, locus YLR027C, strain aat2, active compounds read low 0.998 | S. cerevisiae deletion strains, locus YLR039C, strain RIC1, active compounds read low 1.01 | S. cerevisiae deletion strains, locus YLR058C, strain SHM2, active compounds read low 1.01 | S. cerevisiae deletion strains, locus YLR102C, strain apc9, active compounds read low 0.981 | S. cerevisiae deletion strains, locus YLR113W, strain HOG1, active compounds read low 1.01 | S. cerevisiae deletion strains, locus YLR221C, strain rsa3, active compounds read low 1.01 | S. cerevisiae deletion strains, locus YLR258W, strain gsy2, active compounds read low 0.983 | S. cerevisiae deletion strains, locus YLR262C, strain YPT6 (second series), active compounds read low 0.996 | S. cerevisiae deletion strains, locus YLR262C, strain YPT6, active compounds read low 1.02 | S. cerevisiae deletion strains, locus YLR268W, strain sec22, active compounds read low 0.953 | S. cerevisiae deletion strains, locus YLR320W, strain mms22, active compounds read low 0.98 | S. cerevisiae deletion strains, locus YLR330W, strain CHS5, active compounds read low 1.01 | S. cerevisiae deletion strains, locus YLR342W, strain FKS1 (second series), active compounds read low 1 | S. cerevisiae deletion strains, locus YLR342W, strain FKS1, active compounds read low 0.982 | S. cerevisiae deletion strains, locus YLR357W, strain rsc2, active compounds read low 0.941 | S. cerevisiae deletion strains, locus YLR370C, strain arc18, active compounds read low 0.991 | S. cerevisiae deletion strains, locus YLR371W, strain rom2, active compounds read low 0.987 | S. cerevisiae deletion strains, locus YLR384C, strain iki3, active compounds read low 0.993 | S. cerevisiae deletion strains, locus YLR418C, strain cdc73, active compounds read low 0.968 | S. cerevisiae deletion strains, locus YML016C, strain PPZ1, active compounds read low 1.01 | S. cerevisiae deletion strains, locus YML032C, strain rad52, active compounds read low 0.974 | S. cerevisiae deletion strains, locus YML120C, strain ndi1, active compounds read low 0.99 | S. cerevisiae deletion strains, locus YML124C, strain tub3, active compounds read low 0.981 | S. cerevisiae deletion strains, locus YMR058W, strain fet3, active compounds read low 1.04 | S. cerevisiae deletion strains, locus YMR078C, strain ctf18, active compounds read low 0.989 | S. cerevisiae deletion strains, locus YMR125W, strain sto1, active compounds read low 0.942 | S. cerevisiae deletion strains, locus YMR129W, active compounds read low 0.988 | S. cerevisiae deletion strains, locus YMR205C, strain PFK2, active compounds read low 0.958 | S. cerevisiae deletion strains, locus YMR223W, strain ubp8, active compounds read low 0.991 | S. cerevisiae deletion strains, locus YMR231W, strain pep5, active compounds read low 0.989 | S. cerevisiae deletion strains, locus YMR263W, strain SAP30, active compounds read low 1.01 | S. cerevisiae deletion strains, locus YMR307W, strain GAS1, active compounds read low 0.991 | S. cerevisiae deletion strains, locus YNL067W, strain RPL9B, active compounds read low 1.01 | S. cerevisiae deletion strains, locus YNL071W, strain lat1, active compounds read low 0.983 | S. cerevisiae deletion strains, locus YNL183C, strain NPR1, active compounds read low 0.961 | S. cerevisiae deletion strains, locus YNL209W, strain ssb2, active compounds read low 0.978 | S. cerevisiae deletion strains, locus YNL233W, strain BNI4, active compounds read low 1.01 | S. cerevisiae deletion strains, locus YNL248C, strain rpa49, active compounds read low 0.925 | S. cerevisiae deletion strains, locus YNL250W, strain rad50, active compounds read low 0.985 | S. cerevisiae deletion strains, locus YNL271C, strain bni1, active compounds read low 0.971 | S. cerevisiae deletion strains, locus YNL298W, strain CLA4, active compounds read low 0.98 | S. cerevisiae deletion strains, locus YNL307C, strain MCK1, active compounds read low 0.975 | S. cerevisiae deletion strains, locus YNL322C, strain KRE1 (second series), active compounds read low 0.944 | S. cerevisiae deletion strains, locus YNR049C, strain mso1, active compounds read low 0.985 | S. cerevisiae deletion strains, locus YNR052C, strain pop2, active compounds read low 0.988 | S. cerevisiae deletion strains, locus YOL006C, strain TOP1, active compounds read low 1.06 | S. cerevisiae deletion strains, locus YOL012C, strain htz1 1.1 | S. cerevisiae deletion strains, locus YOL147C, strain pex11, active compounds read low 0.975 | S. cerevisiae deletion strains, locus YOR001W, strain rrp6, active compounds read low 1.02 | S. cerevisiae deletion strains, locus YOR061W, strain CKA2, active compounds read low 1.01 | S. cerevisiae deletion strains, locus YOR069W, strain VPS5, active compounds read low 1.01 | S. cerevisiae deletion strains, locus YOR070C, strain gyp1, active compounds read low 0.979 | S. cerevisiae deletion strains, locus YOR080W, strain dia2, active compounds read low 0.987 | S. cerevisiae deletion strains, locus YOR083W, strain WHI5, active compounds read low 0.901 | S. cerevisiae deletion strains, locus YOR106W, strain vam3, active compounds read low 0.924 | S. cerevisiae deletion strains, locus YOR136W, strain idh2, active compounds read low 0.986 | S. cerevisiae deletion strains, locus YOR144C, strain elg1, active compounds read low 0.985 | S. cerevisiae deletion strains, locus YOR184W, strain ser1, active compounds read low 0.974 | S. cerevisiae deletion strains, locus YOR231W, strain MKK1, active compounds read low 0.983 | S. cerevisiae deletion strains, locus YOR265W, strain rbl2, active compounds read low 0.969 | S. cerevisiae deletion strains, locus YOR270C, strain vph1, active compounds read low 0.988 | S. cerevisiae deletion strains, locus YOR290C, strain snf2, active compounds read low 0.962 | S. cerevisiae deletion strains, locus YOR316C, strain cot1, active compounds read low 0.991 | S. cerevisiae deletion strains, locus YPL051W, strain arl3, active compounds read low 0.967 | S. cerevisiae deletion strains, locus YPL078C, strain atp4, active compounds read low 0.961 | S. cerevisiae deletion strains, locus YPL106C, strain sse1, active compounds read low 0.976 | S. cerevisiae deletion strains, locus YPL240C, strain hsp82, active compounds read low 0.986 | S. cerevisiae deletion strains, locus YPL241C, strain CIN2, active compounds read low 1.01 | S. cerevisiae deletion strains, locus YPL256C, strain CLN2, active compounds read low 0.973 | S. cerevisiae deletion strains, locus YPR119W, strain clb2, active compounds read low 0.99 | S. cerevisiae deletion strains, locus YPR141C, strain kar3, active compounds read low 0.993 | S. cerevisiae deletion strains, locus YPR163C, strain tif3, active compounds read low 0.973 | S. cerevisiae deletion strains, locus YPR167C, strain met16, active compounds read low 0.979 | S. cerevisiae deletion strains, strain wtn01, active compounds read low 0.969 | S. cerevisiae strains, strain wild type, active compounds read low 1.01
